What all share (test): DAPPL (digital affinity profiling via proximity ligation, sequencing); 10 mM Tris-HCl pH 7.5, 50 mM NaCl, 1 mM DTT, 4% glycerol, room temperature, 30 min; GST-TFs on glutathione beads, 16-mer random dsDNA library, 0.1% formaldehyde crosslink after washing; high values mean tight binding
The target of one assay is T1, FLI1 (Homo sapiens, UniProt Q01543 1-452).
T1 sequence: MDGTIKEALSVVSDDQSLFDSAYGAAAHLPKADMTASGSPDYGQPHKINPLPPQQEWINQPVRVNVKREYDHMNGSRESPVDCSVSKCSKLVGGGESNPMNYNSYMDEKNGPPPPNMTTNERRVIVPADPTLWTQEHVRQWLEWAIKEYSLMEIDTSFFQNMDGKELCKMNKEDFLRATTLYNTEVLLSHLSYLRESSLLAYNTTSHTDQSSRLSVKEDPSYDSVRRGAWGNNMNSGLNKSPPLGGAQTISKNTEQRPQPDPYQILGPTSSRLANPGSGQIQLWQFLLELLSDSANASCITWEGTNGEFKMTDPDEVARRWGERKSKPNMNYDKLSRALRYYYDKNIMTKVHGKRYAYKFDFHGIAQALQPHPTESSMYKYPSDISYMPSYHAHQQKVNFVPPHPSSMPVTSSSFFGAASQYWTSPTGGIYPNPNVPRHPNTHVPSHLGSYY
As to conditions: protein: recombinant; tags: N-terminal GST; dsDNA, one strand shown. The essentials: (§1)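 Pools of DNA-barcoded human transcription factors, expressed in yeast as GST fusions on glutathione beads and combined with a tag-only sample, were incubated with 200 nmole of a 16-mer random double-stranded DNA library. Incubation took 30 min at room temperature in Tris/NaCl/DTT/glycerol buffer and was followed by washing, 0.1% formaldehyde crosslinking, proximity ligation (BsaI/T4 ligase, 1 h, 37 °C), PCR amplification and sequencing on an Illumina NextSeq500. Binding signal is the ratio of a hexamer's read frequency for a factor to its frequency for the tag-only sample.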

Another assay has as its target T2, ELK1 (Homo sapiens, UniProt P19419 1-428).
T2 sequence: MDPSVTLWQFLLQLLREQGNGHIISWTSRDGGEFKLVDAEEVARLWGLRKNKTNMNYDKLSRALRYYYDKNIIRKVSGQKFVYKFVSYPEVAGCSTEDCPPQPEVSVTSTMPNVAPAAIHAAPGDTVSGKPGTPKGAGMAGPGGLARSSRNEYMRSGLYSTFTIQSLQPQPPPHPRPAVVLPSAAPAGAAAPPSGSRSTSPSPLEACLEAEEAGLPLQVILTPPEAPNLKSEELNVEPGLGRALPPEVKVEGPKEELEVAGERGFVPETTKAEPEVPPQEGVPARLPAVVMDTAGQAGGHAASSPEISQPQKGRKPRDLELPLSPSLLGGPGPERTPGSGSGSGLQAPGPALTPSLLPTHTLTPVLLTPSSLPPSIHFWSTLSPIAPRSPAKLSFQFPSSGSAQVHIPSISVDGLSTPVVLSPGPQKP
As to conditions: protein: recombinant; tags: N-terminal GST; dsDNA, one strand shown. The procedure, abridged:
as §1

The target of a further assay is T3, GABPA (Homo sapiens, UniProt Q06546 1-454).
T3 sequence: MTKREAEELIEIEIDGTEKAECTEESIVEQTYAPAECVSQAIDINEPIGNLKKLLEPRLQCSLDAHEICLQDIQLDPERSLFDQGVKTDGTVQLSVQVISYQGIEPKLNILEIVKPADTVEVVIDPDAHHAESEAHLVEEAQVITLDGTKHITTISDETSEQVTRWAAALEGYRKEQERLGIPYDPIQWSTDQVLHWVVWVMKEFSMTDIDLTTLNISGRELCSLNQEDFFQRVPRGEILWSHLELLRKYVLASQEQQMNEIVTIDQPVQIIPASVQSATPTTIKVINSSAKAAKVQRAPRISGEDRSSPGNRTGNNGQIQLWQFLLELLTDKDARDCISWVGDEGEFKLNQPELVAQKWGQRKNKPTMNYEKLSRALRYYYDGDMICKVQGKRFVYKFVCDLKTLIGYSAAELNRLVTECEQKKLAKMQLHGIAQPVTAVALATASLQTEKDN
As to conditions: protein: recombinant; tags: N-terminal GST; dsDNA, one strand shown. The essentials: as §1

For another assay, the target named is T4, ERG (Homo sapiens, UniProt P11308 1-479).
T4 sequence: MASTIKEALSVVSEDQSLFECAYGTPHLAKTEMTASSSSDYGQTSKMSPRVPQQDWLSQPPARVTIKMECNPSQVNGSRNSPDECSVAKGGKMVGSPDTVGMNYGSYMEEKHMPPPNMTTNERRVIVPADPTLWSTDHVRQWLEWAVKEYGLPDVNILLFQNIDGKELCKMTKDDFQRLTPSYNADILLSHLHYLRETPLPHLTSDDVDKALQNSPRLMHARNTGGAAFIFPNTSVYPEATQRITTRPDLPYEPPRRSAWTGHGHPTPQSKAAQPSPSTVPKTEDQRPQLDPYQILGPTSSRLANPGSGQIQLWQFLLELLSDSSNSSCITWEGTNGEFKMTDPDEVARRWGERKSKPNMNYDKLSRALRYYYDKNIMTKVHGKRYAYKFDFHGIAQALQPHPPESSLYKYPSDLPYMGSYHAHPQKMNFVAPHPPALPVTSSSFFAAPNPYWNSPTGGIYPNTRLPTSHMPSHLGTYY
As to conditions: protein: recombinant; tags: N-terminal GST; dsDNA, one strand shown. The procedure, abridged:
as §1

The target of another assay is ELF1 (Homo sapiens, UniProt P32519 1-619). As to conditions: protein: recombinant; tags: N-terminal GST; dsDNA, one strand shown. The procedure, abridged:
as §1

A further assay concerns the target T5, EHF (Homo sapiens, UniProt Q9NZC4 1-300).
T5 sequence: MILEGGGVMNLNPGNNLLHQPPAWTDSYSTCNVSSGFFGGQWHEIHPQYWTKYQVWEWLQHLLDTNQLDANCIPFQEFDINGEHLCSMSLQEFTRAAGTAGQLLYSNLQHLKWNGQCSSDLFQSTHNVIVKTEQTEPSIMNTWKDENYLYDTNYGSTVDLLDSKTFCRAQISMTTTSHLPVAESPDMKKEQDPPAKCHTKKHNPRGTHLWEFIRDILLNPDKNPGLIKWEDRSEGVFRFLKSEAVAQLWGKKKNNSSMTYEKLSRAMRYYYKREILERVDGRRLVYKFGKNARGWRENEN
Particulars: protein: recombinant; tags: N-terminal GST; dsDNA, one strand shown. The essentials:
as §1

For a further assay, the target named is SPI1 (Homo sapiens, UniProt P17947 1-270). Particulars: protein: recombinant; tags: N-terminal GST; dsDNA, one strand shown. The essentials: as §1
In another assay the target is SPIB (Homo sapiens, UniProt Q01892 1-262). Particulars: protein: recombinant; tags: N-terminal GST; dsDNA, one strand shown. The essentials:
as §1

A further assay concerns the target T6, FEV (Homo sapiens, UniProt Q99581 1-238).
T6 sequence: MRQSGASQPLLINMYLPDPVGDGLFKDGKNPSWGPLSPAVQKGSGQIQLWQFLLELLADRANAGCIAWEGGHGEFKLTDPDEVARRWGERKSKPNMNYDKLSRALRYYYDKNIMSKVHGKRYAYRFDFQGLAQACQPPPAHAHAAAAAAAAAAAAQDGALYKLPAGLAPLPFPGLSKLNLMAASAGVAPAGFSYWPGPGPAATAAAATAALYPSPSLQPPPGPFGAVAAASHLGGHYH
Particulars: protein: recombinant; tags: N-terminal GST; dsDNA, one strand shown. The essentials: as §1

Another assay addresses ETV5 (Homo sapiens, UniProt P41161 1-510). Particulars: protein: recombinant; tags: N-terminal GST; dsDNA, one strand shown. The procedure, abridged: as §1
A further assay addresses HSF1 (Homo sapiens, UniProt Q00613 1-529). As to conditions: protein: recombinant; tags: N-terminal GST; chain copies: 3; dsDNA, one strand shown. The procedure, abridged:
as §1

Another assay deals with T7, SPIC (Homo sapiens, UniProt Q8N5J4 1-248).
T7 sequence: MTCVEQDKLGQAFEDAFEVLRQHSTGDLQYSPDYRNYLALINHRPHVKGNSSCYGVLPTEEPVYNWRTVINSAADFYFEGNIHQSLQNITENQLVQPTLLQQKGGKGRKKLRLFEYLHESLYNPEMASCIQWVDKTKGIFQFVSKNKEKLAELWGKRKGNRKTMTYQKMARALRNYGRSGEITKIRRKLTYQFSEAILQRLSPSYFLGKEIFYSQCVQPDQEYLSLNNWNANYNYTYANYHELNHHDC
Particulars: protein: recombinant; tags: N-terminal GST; dsDNA, one strand shown. The procedure, abridged:
as §1

For another assay, the target named is ELF4 (Homo sapiens, UniProt Q99607 1-663). Particulars: protein: recombinant; tags: N-terminal GST; dsDNA, one strand shown. The essentials:
as §1

The next assay has as its target T8, ELK4 (Homo sapiens, UniProt P28324-2 1-405).
T8 sequence: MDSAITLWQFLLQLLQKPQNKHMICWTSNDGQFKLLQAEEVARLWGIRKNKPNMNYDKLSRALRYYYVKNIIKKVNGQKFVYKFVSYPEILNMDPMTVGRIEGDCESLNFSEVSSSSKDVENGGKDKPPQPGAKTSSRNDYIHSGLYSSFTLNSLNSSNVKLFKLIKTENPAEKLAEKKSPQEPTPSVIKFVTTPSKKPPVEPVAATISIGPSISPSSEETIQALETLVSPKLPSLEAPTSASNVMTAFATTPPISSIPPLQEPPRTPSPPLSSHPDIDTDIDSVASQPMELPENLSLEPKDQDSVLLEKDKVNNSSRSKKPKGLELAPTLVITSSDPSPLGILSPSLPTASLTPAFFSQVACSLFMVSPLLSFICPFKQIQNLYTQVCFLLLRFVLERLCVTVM
As to conditions: protein: recombinant; tags: N-terminal GST; dsDNA, one strand shown. The essentials:
as §1

A further assay deals with T9, ETV2 (Homo sapiens, UniProt O00321 1-342).
T9 sequence: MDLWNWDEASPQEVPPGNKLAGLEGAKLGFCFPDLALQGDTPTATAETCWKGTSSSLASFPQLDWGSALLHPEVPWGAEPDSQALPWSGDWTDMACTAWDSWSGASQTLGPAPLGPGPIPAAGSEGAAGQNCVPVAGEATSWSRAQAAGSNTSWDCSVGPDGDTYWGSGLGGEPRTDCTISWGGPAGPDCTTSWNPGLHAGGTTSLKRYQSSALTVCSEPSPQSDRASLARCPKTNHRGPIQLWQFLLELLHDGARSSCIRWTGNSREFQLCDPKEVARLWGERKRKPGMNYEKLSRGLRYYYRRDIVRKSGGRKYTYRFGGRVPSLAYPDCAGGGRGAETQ
As to conditions: protein: recombinant; tags: N-terminal GST; dsDNA, one strand shown. The essentials:
as §1

A further assay has as its target T10, ELF3 (Homo sapiens, UniProt P78545 1-371).
T10 sequence: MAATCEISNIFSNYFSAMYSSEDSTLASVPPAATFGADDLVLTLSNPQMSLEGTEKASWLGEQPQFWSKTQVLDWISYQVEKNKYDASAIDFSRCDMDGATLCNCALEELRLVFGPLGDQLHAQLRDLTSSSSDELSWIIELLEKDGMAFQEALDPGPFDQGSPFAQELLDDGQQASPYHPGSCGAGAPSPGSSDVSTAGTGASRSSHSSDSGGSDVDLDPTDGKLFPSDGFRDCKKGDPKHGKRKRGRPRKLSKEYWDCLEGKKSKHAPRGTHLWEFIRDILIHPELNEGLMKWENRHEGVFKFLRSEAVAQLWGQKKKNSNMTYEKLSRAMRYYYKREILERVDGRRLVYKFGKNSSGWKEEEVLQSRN
Particulars: protein: recombinant; tags: N-terminal GST; dsDNA, one strand shown. The procedure, abridged: as §1

A further assay addresses CRX (Homo sapiens, UniProt O43186 1-299). As to conditions: protein: recombinant; tags: N-terminal GST; dsDNA, one strand shown. The essentials:
as §1

Another assay has as its target ETV1 (Homo sapiens, UniProt P50549 1-477). As to conditions: protein: recombinant; tags: N-terminal GST; dsDNA, one strand shown. The essentials:
as §1

Chain of ELF1 (P32519 whole entry): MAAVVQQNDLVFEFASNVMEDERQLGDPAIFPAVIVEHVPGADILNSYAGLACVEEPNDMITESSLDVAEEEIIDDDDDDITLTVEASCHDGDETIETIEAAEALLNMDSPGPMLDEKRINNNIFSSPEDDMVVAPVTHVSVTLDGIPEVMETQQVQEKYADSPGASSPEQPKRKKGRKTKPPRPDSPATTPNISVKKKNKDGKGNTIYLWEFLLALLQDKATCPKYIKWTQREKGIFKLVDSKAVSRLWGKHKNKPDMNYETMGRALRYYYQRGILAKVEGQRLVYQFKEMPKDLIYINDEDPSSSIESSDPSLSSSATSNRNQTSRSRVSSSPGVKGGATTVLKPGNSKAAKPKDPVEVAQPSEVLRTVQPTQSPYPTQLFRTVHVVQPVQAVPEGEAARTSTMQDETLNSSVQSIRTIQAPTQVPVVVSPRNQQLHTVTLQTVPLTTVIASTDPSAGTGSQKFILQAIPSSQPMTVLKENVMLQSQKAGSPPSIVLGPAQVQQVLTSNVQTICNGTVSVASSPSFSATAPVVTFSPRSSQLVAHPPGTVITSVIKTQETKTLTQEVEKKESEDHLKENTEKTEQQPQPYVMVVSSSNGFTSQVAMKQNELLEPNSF
Chain of ETV5 (P41161 whole entry): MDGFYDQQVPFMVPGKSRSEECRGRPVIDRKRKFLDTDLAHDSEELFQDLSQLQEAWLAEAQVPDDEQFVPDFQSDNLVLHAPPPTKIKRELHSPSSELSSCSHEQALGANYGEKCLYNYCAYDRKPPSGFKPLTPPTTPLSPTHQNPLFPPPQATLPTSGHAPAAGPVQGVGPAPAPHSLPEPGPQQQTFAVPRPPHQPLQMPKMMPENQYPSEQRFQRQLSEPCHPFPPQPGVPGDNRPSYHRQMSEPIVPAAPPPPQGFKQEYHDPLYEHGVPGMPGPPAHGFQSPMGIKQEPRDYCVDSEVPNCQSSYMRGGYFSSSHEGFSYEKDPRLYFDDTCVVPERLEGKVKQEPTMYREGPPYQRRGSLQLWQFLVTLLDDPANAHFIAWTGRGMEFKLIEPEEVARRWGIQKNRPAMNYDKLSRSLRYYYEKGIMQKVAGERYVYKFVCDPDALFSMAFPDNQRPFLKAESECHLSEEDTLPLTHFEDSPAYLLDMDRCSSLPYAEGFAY
Chain of ELF4 (Q99607 whole entry): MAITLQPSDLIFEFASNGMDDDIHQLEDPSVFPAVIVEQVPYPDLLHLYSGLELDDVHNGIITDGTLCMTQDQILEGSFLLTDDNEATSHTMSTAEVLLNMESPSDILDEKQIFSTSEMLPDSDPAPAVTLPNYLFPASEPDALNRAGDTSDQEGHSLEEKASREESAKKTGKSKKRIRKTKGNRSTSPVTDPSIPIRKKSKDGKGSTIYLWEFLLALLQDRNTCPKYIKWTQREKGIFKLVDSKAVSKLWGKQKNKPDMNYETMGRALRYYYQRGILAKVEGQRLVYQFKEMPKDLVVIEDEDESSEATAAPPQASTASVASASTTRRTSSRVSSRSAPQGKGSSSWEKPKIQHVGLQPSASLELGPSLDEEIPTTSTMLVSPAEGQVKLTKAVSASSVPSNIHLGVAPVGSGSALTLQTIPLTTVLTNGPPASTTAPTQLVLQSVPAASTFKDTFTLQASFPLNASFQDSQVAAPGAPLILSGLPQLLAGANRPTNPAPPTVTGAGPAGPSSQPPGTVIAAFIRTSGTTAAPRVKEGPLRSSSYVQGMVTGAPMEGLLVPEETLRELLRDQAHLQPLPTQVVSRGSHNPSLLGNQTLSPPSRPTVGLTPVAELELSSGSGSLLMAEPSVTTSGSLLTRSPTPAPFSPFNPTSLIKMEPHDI
Chain of ETV1 (P50549 whole entry): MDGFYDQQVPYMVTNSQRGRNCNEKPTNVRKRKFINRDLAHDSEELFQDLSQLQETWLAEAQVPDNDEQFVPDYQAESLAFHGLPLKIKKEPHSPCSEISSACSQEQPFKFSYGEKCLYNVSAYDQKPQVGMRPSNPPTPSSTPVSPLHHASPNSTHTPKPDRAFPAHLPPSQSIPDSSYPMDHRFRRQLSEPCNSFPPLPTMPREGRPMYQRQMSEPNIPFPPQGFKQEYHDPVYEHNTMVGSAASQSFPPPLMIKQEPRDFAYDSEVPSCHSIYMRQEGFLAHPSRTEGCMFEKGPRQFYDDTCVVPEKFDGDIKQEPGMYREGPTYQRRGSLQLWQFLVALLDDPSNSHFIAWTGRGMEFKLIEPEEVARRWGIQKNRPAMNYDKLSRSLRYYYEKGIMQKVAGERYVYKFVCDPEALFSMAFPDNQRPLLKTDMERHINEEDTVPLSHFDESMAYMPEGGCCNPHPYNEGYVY
Chain of SPIB (Q01892 whole entry): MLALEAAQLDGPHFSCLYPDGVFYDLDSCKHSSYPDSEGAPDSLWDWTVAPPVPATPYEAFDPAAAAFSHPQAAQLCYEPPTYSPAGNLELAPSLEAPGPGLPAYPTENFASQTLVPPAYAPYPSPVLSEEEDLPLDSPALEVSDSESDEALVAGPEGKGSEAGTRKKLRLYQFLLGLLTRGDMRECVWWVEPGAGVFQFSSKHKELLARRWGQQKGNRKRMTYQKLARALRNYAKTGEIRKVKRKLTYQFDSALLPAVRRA
Chain of CRX (O43186 whole entry): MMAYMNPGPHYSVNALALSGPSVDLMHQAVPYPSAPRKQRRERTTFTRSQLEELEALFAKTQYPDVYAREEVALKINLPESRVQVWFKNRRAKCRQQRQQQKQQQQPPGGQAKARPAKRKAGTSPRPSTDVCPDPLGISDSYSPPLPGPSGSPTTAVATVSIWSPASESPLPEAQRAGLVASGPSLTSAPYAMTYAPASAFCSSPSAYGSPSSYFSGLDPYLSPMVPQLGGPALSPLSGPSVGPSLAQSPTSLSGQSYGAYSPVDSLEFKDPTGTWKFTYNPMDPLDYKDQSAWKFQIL
Chain of HSF1 (Q00613 whole entry): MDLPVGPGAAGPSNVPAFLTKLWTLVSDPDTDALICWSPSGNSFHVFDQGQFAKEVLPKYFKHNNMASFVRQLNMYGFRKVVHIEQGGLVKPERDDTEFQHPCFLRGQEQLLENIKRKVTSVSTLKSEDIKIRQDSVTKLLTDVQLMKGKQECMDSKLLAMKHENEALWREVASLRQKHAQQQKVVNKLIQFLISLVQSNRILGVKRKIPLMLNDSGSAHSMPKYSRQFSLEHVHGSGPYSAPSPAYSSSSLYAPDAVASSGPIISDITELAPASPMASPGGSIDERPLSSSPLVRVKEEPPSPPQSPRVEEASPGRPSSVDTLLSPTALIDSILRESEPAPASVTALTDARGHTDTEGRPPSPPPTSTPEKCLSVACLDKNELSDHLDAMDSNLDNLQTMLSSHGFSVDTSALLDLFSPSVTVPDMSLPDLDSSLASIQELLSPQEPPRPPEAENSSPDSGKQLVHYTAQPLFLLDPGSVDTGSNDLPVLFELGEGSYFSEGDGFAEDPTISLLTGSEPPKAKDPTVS

Consider AATAGA, for which the binding signal is 1.06 fold enrichment (6-mer frequency, TF over GST control) with FLI1; 1.09 fold enrichment (6-mer frequency, TF over GST control) with ELK1; 1.11 fold enrichment (6-mer frequency, TF over GST control) with GABPA; 1.12 fold enrichment (6-mer frequency, TF over GST control) with ERG; 1.09 fold enrichment (6-mer frequency, TF over GST control) with ELF1; 1.08 fold enrichment (6-mer frequency, TF over GST control) in the assay with EHF. In addition, the binding signal in the assay with SPI1 was 1.08 fold enrichment (6-mer frequency, TF over GST control); with SPIB it was 1.05 fold enrichment (6-mer frequency, TF over GST control); with FEV it was 1.07 fold enrichment (6-mer frequency, TF over GST control); with ETV5, 1.07 fold enrichment (6-mer frequency, TF over GST control); with HSF1, 1.34 fold enrichment (6-mer frequency, TF over GST control); with SPIC, 1.02 fold enrichment (6-mer frequency, TF over GST control). Further, the binding signal with ELF4 is 1.07 fold enrichment (6-mer frequency, TF over GST control); with ELK4, 1.1 fold enrichment (6-mer frequency, TF over GST control); with ETV2, 1.13 fold enrichment (6-mer frequency, TF over GST control); with ELF3, 1.07 fold enrichment (6-mer frequency, TF over GST control); in the assay with CRX, 1.15 fold enrichment (6-mer frequency, TF over GST control); with ETV1 it was 1.07 fold enrichment (6-mer frequency, TF over GST control).

(Values after PMC7862700, “An all-to-all approach to the identification of sequence-specific readers for epigenetic DNA modifications on cytosine”.)
